About 79,000 compounds went through this panel and 15% of them were active in at least one assay; those are over-represented in the sample as a whole. A number with no mark means an inactive call. Active and inactive are the calls of the source. Rule as the data show it: active = growth inhibition above about 70%; inactive = the rest.
Assays:
[1] = NCI Yeast Anticancer Drug Screen. Data for the rad50 strain (AID 155);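 also: 0% = growth of vehicle-only cultures of the same strain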; conditions: S. cerevisiae rad50 strain growth inhibition, active compounds read high
How it was run: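 Vehicle-treated cultures provide the reference for the growth inhibition reported for compound-exposed, repair-deficient yeast.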

[2] = NCI Yeast Anticancer Drug Screen. Data for the mec2-1 strain (AID 157); conditions: S. cerevisiae mec2-1 strain, active compounds read high
How it was run: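 Growth inhibition is read against vehicle-treated controls after compound exposure of the mec2-1 yeast strain, which is defective in DNA damage repair or cell cycle control.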

[3] = NCI Yeast Anticancer Drug Screen. Data for the sgs1 mgt1 strain (AID 161);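 also: 0% = growth of cultures given vehicle only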; conditions: S. cerevisiae sgs1 mgt1 strain, active compounds read high
How it was run: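 Growth of a repair-deficient yeast mutant was monitored after compound treatment and expressed as inhibition relative to vehicle-treated cultures.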

[4] = NCI Yeast Anticancer Drug Screen. Data for the cln2 rad14 strain (AID 165);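 also: 0% = growth equal to vehicle treated cultures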; conditions: S. cerevisiae cln2 rad14 strain, active compounds read high
How it was run: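 Growth inhibition, relative to vehicle-treated controls, is the read-out. The test organism is a yeast strain with defined genetic alterations, cln2 rad14.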

[5] = NCI Yeast Anticancer Drug Screen. Data for the bub3 strain (AID 167); conditions: S. cerevisiae bub3 mutant strain, active compounds read high
How it was run: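 Mutant yeast screening strain plus compound; vehicle-treated cultures serve as the 0% inhibition reference.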

[6] = NCI Yeast Anticancer Drug Screen. Data for the mlh1 rad18 strain (AID 175); conditions: S. cerevisiae mlh1 rad18 strain growth inhibition, active compounds read high
How it was run: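 Cells of a genetically altered yeast strain, deficient in DNA damage repair, were treated with compound. Their growth was then compared with that of vehicle-treated cultures to give inhibition.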

[7] = at 5.0 µM (retest, dose inferred, filed as 0.5)
[8] = at 50.0 µM (retest, dose inferred, filed as 5.0)

Row | SMILES | growth inhibition [1, 7] | growth inhibition [1, 8] | growth inhibition ([1]; at 50.0 µM) | growth inhibition [2, 7] | growth inhibition [2, 8] | growth inhibition ([2]; at 50.0 µM) | growth inhibition [3, 7] | growth inhibition [3, 8] | growth inhibition ([3]; at 50.0 µM) | growth inhibition [4, 7] | growth inhibition [4, 8] | growth inhibition ([4]; at 50.0 µM) | growth inhibition [5, 7] | growth inhibition [5, 8] | growth inhibition ([5]; at 50.0 µM) | growth inhibition [6, 7] | growth inhibition [6, 8] | growth inhibition ([6]; at 50.0 µM)
1 | O=C1CCC(Cc2ccccc2Br)C(=O)N1 (stereo not given) | -5% | 10% | -10.8% | -1% | 6% | 36% | 11% | 92% (active) | 97.2% (active) | -4% | 8% | -39.2% | -4% | 6% | -45.5% | -7% | 6% | 6.35%
2 | COC1CC2CCC(C)[C@](O)(O2)C(=O)C(=O)N2CCCCC2C(=O)OC(C(C)CC2CCC(O)C(OC)C2)CC(=O)C(C)C=C(C)C(OC(=O)CCCN2CCCC2)C(OC)C(=O)C(C)CC(C)/C=C/C=C/C=C\1C (stereo not given in full) | 96% (active) | 98% (active) | 90% (active) | 98% (active) | 98% (active) | 92.3% (active) | 97% (active) | 97% (active) | 92.9% (active) | 91% (active) | 96% (active) | 88.2% (active) | 97% (active) | 98% (active) | 92% (active) | 96% (active) | 98% (active) | 91.5% (active)
3 | Oc1c(Br)ccc2cccnc12 | 26% | 99% (active) | 87.2% (active) | 23% | 99% (active) | 91.2% (active) | 4% | 99% (active) | 83.8% (active) | 0% | 98% (active) | 88.6% (active) | 1% | 99% (active) | 88.5% (active) | 1% | 98% (active) | 82.3% (active)
4 | COc1ccc(C2c3cn[nH]c3CC3CCCCC32)cc1 (stereo not given) | 25% | 98% (active) | 75.8% (active) | -8% | 99% (active) | 83.8% (active) | 9% | 98% (active) | 85.5% (active) | 31% | 99% (active) | 89.8% (active) | -20% | 99% (active) | 88.3% (active) | 8% | 98% (active) | 90.7% (active)
5 | COc1ccccc1C1c2cc3c(cc2OC(C)(O)C1C)OCO3 (stereo not given) | -5% | 60% | 85% (active) | -4% | 49% | 58.4% | 1% | 61% | 86.3% (active) | -3% | 53% | 74.2% (active) | 0% | 49% | 66.8% | 0% | 75% (active) | 85.5% (active)
6 | O=C(NO)C(=O)Nc1cc(Cl)ccc1Cl | 7% | 57% | 86.8% (active) | -8% | 90% (active) | 73% (active) | -3% | 89% (active) | 79.8% (active) | 2% | 94% (active) | 74.5% (active) | -28% | 94% (active) | 85.9% (active) | -2% | 94% (active) | 77.7% (active)
7 | COc1cccc(C2c3cc4c(cc3OC(N3CCCC3)C2c2ccccc2)OCO4)c1O (stereo not given) | 24% | 98% (active) | 8.35% | 19% | 99% (active) | 13% | -2% | 95% (active) | 29.4% | -7% | 96% (active) | 13.2% | 6% | 95% (active) | 26.4% | 18% | 98% (active) | 32.2%
8 | CC(=O)OC1COC(N2C(=O)C(=O)c3cc(Br)ccc32)C(OC(C)=O)C1OC(C)=O (stereo not given) | -11% | 20% | 50.7% | 1% | 7% | -12.3% | -16% | 0% | 2.9% | -37% | -4% | 19.1% | -13% | 23% | 25.4% | -2% | 14% | 12.9%
9 | CC(=O)Oc1ccc(C)cc1C(C)(C)C | -1% | 0% | 57.6% | 1% | -4% | 54.8% | -2% | -2% | 59.1% | 1% | -1% | 28.7% | 0% | -7% | 59.3% | -1% | 0% | 74.2% (active)
10 | Nc1cc(S(=O)(=O)O)cc2cc(S(=O)(=O)O)c(N=Nc3ccccc3)c(O)c12 | 0% | -1% | 99.3% (active) | -2% | 5% | 99.2% (active) | 0% | 0% | 99.3% (active) | 12% | 3% | 96.5% (active) | -36% | 10% | 99% (active) | 0% | 1% | 98.7% (active)
